High-throughput results from PubChem BioAssay.
Rows were chosen to be rich in hits. Some 7.4% of all compounds tested hit in one or more screens of this group.
NIH3T3 tox: cytotoxic compounds in NIH 3T3 cells | NIH 3T3 viability, CellTiter-Glo ATP luminescence, 48-72 h | Potency, µM (series often up to 96.7 µM), most hits filed as inhibitors | 94,000 tested, 4.3% active | AID 1345082; further: nearly all actives have a fitted effect of over 55% in size
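Luminescent ATP readout (CellTiter-Glo, 10 min RT) after 48 or 72 hr compound exposure of NIH 3T3 cells seeded at 400 cells/well in 1536-well format; quantitative HTS.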
NPR1 antag: antagonists of human natriuretic peptide receptor Npr1; P16066; 76,000 tested, 1.6% active; Potency, µM (doses to about 46.3 µM), actives largely listed as inhibitors; AID 1347048; HEK293 hNpr1 GloSensor cGMP, ANP-stimulated luminescence; calls by dose curve; further: nearly all actives have a fitted effect of over 60% in size
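Compound pre-incubated 30 min at room temperature on GloSensor-loaded HEK293 cells stably carrying hNpr1 and the pGS-40F cGMP biosensor. Stimulation uses hNppA at 0.1 nM final; luminescence is taken at baseline and 20 min post-agonist.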
HEK cytotox: kills HEK 293 cells; HEK 293 viability, ATP luminescence (CellTiter-Glo), 48-72 h; Potency, µM (series often up to 115 µM), hits mostly inhibitors; 94,000 tested, 6.6% active; AID 1345083; further: nearly all actives have a fitted effect of over 60% in size
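Pintool-delivered compounds were incubated with HEK 293 cells (250 cells/well) at 37 degree Celsius for 48 or 72 hr. ATP-dependent luminescence (CellTiter-Glo) then reported remaining viable cells.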
HEK293 viab: cell viability loss counter-screen. HEK-293-SNCA-luc viability, GF-AFC fluorescence, 24 h. Potency, µM (top dose mostly 57.1 µM), actives largely listed as cytotoxic. 150,000 tested, 0.12% active; further: nearly all actives have a fitted effect of over 30% in size
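Cytotoxicity counterscreen: after 24 h compound treatment of genome-edited SNCA-luciferase HEK-293 cells, live-cell protease substrate GF-AFC read by fluorescence after 30 min; activity scaled between DMSO (0%) and medium-only (-100%), curves Hill-fitted.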
Luciferase inh: Photinus pyralis luciferase inhibition | P08659 | purified P. pyralis luciferase, luminescence, biochemical | Potency, µM (doses to about 115 µM), usual class: inhibitors | 76,000 tested, 2.5% active | AID 1347043; further: nearly all actives have a fitted effect of over 65% in size
Target sequence (P08659 whole entry, looked up): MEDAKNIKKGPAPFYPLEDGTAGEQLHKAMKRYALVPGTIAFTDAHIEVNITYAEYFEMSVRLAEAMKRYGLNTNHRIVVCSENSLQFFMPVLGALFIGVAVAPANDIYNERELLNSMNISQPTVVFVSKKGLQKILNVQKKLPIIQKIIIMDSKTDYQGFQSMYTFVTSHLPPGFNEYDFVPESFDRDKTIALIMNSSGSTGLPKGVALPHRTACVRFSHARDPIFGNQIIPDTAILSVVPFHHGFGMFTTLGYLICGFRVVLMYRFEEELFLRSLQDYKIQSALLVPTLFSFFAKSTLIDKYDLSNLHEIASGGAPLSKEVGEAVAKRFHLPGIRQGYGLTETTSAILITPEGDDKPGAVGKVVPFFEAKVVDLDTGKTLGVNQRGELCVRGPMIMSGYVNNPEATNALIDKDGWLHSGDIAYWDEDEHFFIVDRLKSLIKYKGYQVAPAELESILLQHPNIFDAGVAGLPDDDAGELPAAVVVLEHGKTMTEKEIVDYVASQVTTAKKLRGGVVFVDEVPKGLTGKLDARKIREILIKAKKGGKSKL
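Inhibitors were tested against purified firefly luciferase in a biochemical, low-substrate format (both substrates at 10uM) and luminescence measured with a CCD imager.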
SNCA expr inhib: SNCA gene expression inhibition | Potency, µM (titrated, usually from 57.2 µM), usual class: inhibitors | AID 1671194 | HEK-293 SNCA-luciferase knock-in, luminescence, 24 h | 140,000 tested, 0.17% active; further: nearly all actives have a fitted effect of over 45% in size
A number is an active result; n = inactive; u = inconclusive; x = no result shown; [ ] = another dose, or the depositor's remark. Unless noted, the call rests on the fitted dose curve; in most records, active means well fitted curve in the direction sought with a large enough effect; inconclusive means small, poorly fitted or top-dose-only effect, or another doubt; inactive means no such curve, though single readings can be large; an effect the other way counts as inactive or inconclusive.

SMILES	NIH3T3 tox	NPR1 antag	HEK cytotox	HEK293 viab	Luciferase inh	SNCA expr inhib
CCn1ccc(C(=O)N2c3ccccc3CC2c2nc(C(C)C)no2)n1 (stereo unspecified)	n	n	u	n	39.8µM	n
CC(C)NC(=O)c1ccc(-c2nnc3ccc(NC(=O)C4CCC4)cn23)cc1	n	n	u	n	n	n
COc1ccc(CNC(=O)c2ccc3nc(CCc4ccccc4)oc3c2)c(OC)c1	x	x	x	n	x	n
O=C(c1ccccc1F)N1CCCC(C(=O)N2CCC(N3Cc4cccn4C3=O)CC2)C1 (stereo unspecified)	n	x	u	n	x	n
COc1ccc(F)cc1-c1ccc(CN2CCC(NC(=O)Nc3ccccc3)C2)cc1 (stereo unspecified)	13µM	x	20µM	x	x	x
FC(F)(F)c1ccc(CN2CCC3(CC(c4cccnc4)=NO3)C2)cc1 (stereo unspecified)	n	x	u	n	x	n
Cc1noc(C)c1-c1cc2cc(C(C)C)oc2c(NCCc2ccccn2)n1	u	n	u	n	n	n
NC1CCN(C(=O)C2CCCN(c3nc(-c4ccccc4)nc4c3CCC4)C2)CC1 (stereo unspecified)	28µM	n	u	n	n	n
COc1cc2c(cc1OC)C(CNC(=O)c1ccco1)N(C(=O)Nc1cccc(F)c1)CC2 (stereo unspecified)	n	n	45µM	n	n	n
Cc1ccc(-c2cc(C(=O)NCc3ccc(C(F)(F)F)cc3)c3cnn(C)c3n2)c(C)c1	u	x	35µM	n	x	u
Fc1ccc2oc([C@H]3CCN(Cc4ccc(F)c(F)c4)C3)nc2c1	n	n	u	n	n	n
O=C(NCc1cccc(Cl)c1)c1cc2n(n1)CC(c1ccc3c(c1)OCO3)OC2 (stereo unspecified)	u	n	u	n	n	n
O=C(NC1CCCCC1)c1cnc2c(c1)N([S+](=O)([O-])c1cccnc1)CCC2	89.1µM	n	n	n	n	n
CCNc1cc(N2CCC(CCC(=O)N3CCN(c4ncccn4)CC3)CC2)ncn1	u	u	50.1µM	n	n	u
O=C(NCc1cccnc1)C1CCN(C(=O)c2ncn3c2COC(c2ccc(F)cc2)C3)CC1 (stereo unspecified)	n	n	n	n	u	n
CN1CCN(C(=O)c2ccc3nnc(Cc4ccc(Cl)cc4)n3c2)CC1	n	x	n	n	x	n
CN1CCC(Cc2ccc(C(=O)NCC3CCCCC3)cc2)CC1	39.8µM	n	u	n	u	n
O=C(C1CCCC1)N1CCN(CCn2nc3n(c2=O)CCCC3)CC1	n	x	n	x	x	x
CCNC(=O)N1CCC2(CC1)CN(c1ccccc1)C2=O	n	n	n	n	n	n
COc1ccc(NC(=O)O[C@@H]2CO[C@H]3[C@@H]2OC[C@@H]3NC(=O)COc2ccccc2)cc1	n	n	n	n	n	n
CCOc1ccc(-c2cc3c(=O)n(CCNC(=O)c4ccc(C#N)cc4)ccn3n2)cc1	n	n	n	n	u	n
COc1ccccc1-n1c(=O)c(C(=O)NCc2ccc(F)cc2)nc2cccnc21	n	x	n	n	x	n
Cn1nc(C(=O)N2CCC(OCCOc3ccccc3)CC2)c2ccccc21	u	n	u	n[12.5 µM]	40µM	n
FC(F)(F)c1ccccc1-c1cc(-c2cccnc2)c2cncn2c1	45µM	n	63µM	n	n	u
Cc1c(CN2CC(Oc3ccccc3C(=O)NCc3ccccc3)C2)cnn1C	n	n	u	n	n	n
SMILES	NIH3T3 tox	NPR1 antag	HEK cytotox	HEK293 viab	Luciferase inh	SNCA expr inhib
N#Cc1cccc(CN2CC[C@@H]3OCC(=O)N(Cc4ccccc4)[C@H]3CC2)c1	u	n	100µM	n	n	n
Cc1cnc(-c2cccnc2)n1CC1CCCN(C(=O)NC2CCCCC2)C1 (stereo unspecified)	n	x	n	n	x	n
O=C(NCc1ccc(F)c(F)c1)c1ccc2nc(-c3ccncc3)oc2c1	n	x	u	n	x	n
COc1cccc(N2CCN(C(=O)c3ccc4c(c3)N(C)C3CCCCCN3C4=O)CC2)c1 (stereo unspecified)	n	n	50.1µM	n[12.5 µM]	n	n
Cc1ncc(CN2CCCC2C(=O)Nc2ccc(-c3cccc(F)c3)cc2)n1C (stereo unspecified)	u	n	20µM	n	n	n
Cc1ccc(CSCC(=O)N2CCN(c3ccc(F)cc3)CC2)cc1	x	x	x	n	x	n
CC(C)c1noc(C2CCCN2C(=O)c2cc(-c3cccs3)n(C)n2)n1 (stereo unspecified)	n	n	n	n	31.6µM	n
CC(C)Oc1cccc2c1c(NC(=O)c1ccn(C)n1)nn2Cc1ccccc1	u	n	u	n	u	u
COc1ccccc1-c1cc(-c2cccnc2)c2cncn2c1	u	n	u	n	n	u
CCOc1ccc(NC(=O)CCS(=O)(=O)c2ccc3nc(C)sc3c2)cc1	x	x	x	n	x	n
CCC1(CC)CC1C(=O)N1CCc2onc(-c3cccc(F)c3)c2C1 (stereo unspecified)	u	n	45µM	n	n	n
CN1CCN(C(=O)c2cn3cc(-c4ccc(F)cc4)sc3n2)CC1	79µM	x	u	n	x	n
O=C(CNC(=O)c1cccc(-c2ccsc2)c1)NCc1ccc(F)cc1F	n	x	u	n[12.5 µM]	x	n
CN(Cc1cccnc1)c1nc2c(c(=O)[nH]1)CCN(Cc1ccc(F)cc1F)CC2	u	n	u	n	n	n
CCN1CCN(C(=O)c2ccc3oc(-c4cccnc4)nc3c2)CC1	n	x	n	n	x	n
Fc1ccccc1-c1cc2c(cn1)CN(Cc1cccnc1)CCN2	n	n	u	n	32µM	u
CCCC1CN(Cc2ccc3c(c2)OCO3)C(=O)c2ccc(C)nc2O1 (stereo unspecified)	u	x	u	n	x	n
Cc1ccc(-n2cc(CN3CCn4nc(C(O)c5nccn5C)cc4C3)cn2)cc1 (stereo unspecified)	n	n	n	n	u	n
COCCNC(=O)C1CCCCN1Cc1ccc(-c2ccsc2)cc1 (stereo unspecified)	u	x	u	n	x	n
CN(C)[S+](=O)([O-])c1ccc2c(c1)OCCN(Cc1cccc(Cl)c1)C2	u	n	79µM	n	n	n
C1CC(Cc2noc(C3CCOCC3)n2)CN1 (stereo unspecified)	u	n	79.4µM	n	n	n
CN(C)c1ccc(-c2noc(-c3nc(-c4ccccc4F)no3)n2)cc1	n	n	n	n	n	n
O=C(NCc1ccc(Cl)cc1)c1cc2cccnn2n1	u	n	u	n	45µM	n
CCn1nc(C)c(-c2cc(C(=O)N3CCC(CCOc4ccccc4OC)C3)no2)c1C (stereo unspecified)	u	n	45µM	n	n	u
